According to ChEMBL document CHEMBL1961873, “Compounds: GSK PKIS; Assays: Nanosyn kinase panel” (2012):

What was measured:
[1] = target: Platelet-derived growth factor receptor beta (Homo sapiens) (UniProt P09619); settings: at 1 µM;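 also: each value is a mean percent inhibition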
[2] = target: Tyrosine-protein kinase FRK (Homo sapiens) (UniProt P42685); settings: at 0.1 µM
[3] = target: Tyrosine-protein kinase FRK (Homo sapiens) (UniProt P42685); settings: at 1 µM
[4] = target: Protein-tyrosine kinase 2-beta (Homo sapiens) (UniProt Q14289); settings: at 0.1 µM
Sequence of Protein-tyrosine kinase 2-beta (Homo sapiens) (Q14289 whole entry, looked up): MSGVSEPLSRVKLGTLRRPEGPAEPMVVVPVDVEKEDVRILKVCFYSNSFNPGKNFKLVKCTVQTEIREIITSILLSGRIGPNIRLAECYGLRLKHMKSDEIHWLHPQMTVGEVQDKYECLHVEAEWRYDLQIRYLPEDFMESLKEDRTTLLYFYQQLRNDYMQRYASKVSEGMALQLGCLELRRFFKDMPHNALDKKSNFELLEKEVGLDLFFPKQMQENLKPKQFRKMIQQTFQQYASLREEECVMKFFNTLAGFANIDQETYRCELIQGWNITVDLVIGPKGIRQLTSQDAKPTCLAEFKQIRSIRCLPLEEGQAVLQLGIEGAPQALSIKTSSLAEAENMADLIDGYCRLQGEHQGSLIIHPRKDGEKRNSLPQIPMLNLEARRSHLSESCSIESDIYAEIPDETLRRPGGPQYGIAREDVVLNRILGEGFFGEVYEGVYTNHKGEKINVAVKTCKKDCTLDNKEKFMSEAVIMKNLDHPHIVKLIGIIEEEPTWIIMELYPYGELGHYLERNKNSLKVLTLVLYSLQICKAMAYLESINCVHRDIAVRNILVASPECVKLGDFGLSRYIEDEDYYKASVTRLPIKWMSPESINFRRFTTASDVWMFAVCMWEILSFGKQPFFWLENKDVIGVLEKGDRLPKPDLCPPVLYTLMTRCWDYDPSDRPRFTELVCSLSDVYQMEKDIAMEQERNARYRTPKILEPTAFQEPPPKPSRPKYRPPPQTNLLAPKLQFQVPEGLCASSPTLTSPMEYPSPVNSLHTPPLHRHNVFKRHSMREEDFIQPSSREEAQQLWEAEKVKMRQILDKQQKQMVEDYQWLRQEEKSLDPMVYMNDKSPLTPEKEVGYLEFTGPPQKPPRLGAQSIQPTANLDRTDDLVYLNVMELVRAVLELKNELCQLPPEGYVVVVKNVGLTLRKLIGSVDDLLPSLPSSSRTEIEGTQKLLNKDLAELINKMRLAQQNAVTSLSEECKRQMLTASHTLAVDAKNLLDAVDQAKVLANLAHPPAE

[5] = target: Protein-tyrosine kinase 2-beta (Homo sapiens) (UniProt Q14289); settings: at 1 µM
[6] = target: Proto-oncogene tyrosine-protein kinase receptor Ret (Homo sapiens) (UniProt P07949); settings: at 0.1 µM
Sequence of Proto-oncogene tyrosine-protein kinase receptor Ret (Homo sapiens) (P07949 whole entry): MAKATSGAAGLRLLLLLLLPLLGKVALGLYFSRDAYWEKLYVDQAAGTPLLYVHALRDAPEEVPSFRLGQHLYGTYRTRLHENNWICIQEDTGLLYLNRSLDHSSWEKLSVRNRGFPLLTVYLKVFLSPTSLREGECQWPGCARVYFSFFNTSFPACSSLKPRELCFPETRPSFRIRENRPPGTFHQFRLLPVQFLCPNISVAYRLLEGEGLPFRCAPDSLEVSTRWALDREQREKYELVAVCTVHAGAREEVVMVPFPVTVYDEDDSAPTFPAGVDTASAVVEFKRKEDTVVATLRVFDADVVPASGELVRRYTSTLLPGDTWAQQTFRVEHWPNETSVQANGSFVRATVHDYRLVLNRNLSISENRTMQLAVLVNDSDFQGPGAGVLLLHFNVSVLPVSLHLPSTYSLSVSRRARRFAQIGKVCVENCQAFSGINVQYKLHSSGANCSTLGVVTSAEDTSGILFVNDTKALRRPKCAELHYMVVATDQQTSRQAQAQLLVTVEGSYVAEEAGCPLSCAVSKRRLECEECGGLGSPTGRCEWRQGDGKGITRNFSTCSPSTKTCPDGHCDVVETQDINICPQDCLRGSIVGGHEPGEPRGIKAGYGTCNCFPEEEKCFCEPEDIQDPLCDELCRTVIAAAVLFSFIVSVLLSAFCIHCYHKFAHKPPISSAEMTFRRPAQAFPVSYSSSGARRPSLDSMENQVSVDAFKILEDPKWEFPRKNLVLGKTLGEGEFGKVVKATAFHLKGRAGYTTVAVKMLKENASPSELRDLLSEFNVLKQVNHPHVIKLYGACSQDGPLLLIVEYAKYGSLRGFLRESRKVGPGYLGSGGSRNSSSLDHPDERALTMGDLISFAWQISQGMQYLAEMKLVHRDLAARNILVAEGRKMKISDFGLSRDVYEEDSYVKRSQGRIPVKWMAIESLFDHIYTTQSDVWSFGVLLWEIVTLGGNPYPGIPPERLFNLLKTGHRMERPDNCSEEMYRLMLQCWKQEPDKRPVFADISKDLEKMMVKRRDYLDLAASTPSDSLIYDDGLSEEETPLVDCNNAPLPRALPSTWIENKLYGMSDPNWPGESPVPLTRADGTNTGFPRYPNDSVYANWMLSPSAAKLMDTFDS

[7] = target: Proto-oncogene tyrosine-protein kinase receptor Ret (Homo sapiens) (UniProt P07949); settings: at 1 µM
[8] = system: Proto-oncogene tyrosine-protein kinase receptor Ret (Homo sapiens), P07949 [V804L]; settings: at 0.1 µM
Sequence of Proto-oncogene tyrosine-protein kinase receptor Ret (Homo sapiens), P07949 [V804L] (P07949 whole entry V804L): as the sequence (P07949 whole entry) above, with V804L counted along it

[9] = system: Proto-oncogene tyrosine-protein kinase receptor Ret (Homo sapiens), P07949 [V804L]; settings: at 1 µM
[10] = system: Proto-oncogene tyrosine-protein kinase receptor Ret (Homo sapiens), P07949 [Y791F]; settings: at 0.1 µM
Sequence of Proto-oncogene tyrosine-protein kinase receptor Ret (Homo sapiens), P07949 [Y791F] (P07949 whole entry Y791F): as the sequence (P07949 whole entry) above, with Y791F counted along it

[11] = system: Proto-oncogene tyrosine-protein kinase receptor Ret (Homo sapiens), P07949 [Y791F]; settings: at 1 µM
[12] = target: Macrophage-stimulating protein receptor (Homo sapiens) (UniProt Q04912); settings: at 0.1 µM
[13] = target: Macrophage-stimulating protein receptor (Homo sapiens) (UniProt Q04912); settings: at 1 µM
[14] = target: Proto-oncogene tyrosine-protein kinase ROS (Homo sapiens) (UniProt P08922); settings: at 0.1 µM
Sequence of Proto-oncogene tyrosine-protein kinase ROS (Homo sapiens) (P08922 whole entry): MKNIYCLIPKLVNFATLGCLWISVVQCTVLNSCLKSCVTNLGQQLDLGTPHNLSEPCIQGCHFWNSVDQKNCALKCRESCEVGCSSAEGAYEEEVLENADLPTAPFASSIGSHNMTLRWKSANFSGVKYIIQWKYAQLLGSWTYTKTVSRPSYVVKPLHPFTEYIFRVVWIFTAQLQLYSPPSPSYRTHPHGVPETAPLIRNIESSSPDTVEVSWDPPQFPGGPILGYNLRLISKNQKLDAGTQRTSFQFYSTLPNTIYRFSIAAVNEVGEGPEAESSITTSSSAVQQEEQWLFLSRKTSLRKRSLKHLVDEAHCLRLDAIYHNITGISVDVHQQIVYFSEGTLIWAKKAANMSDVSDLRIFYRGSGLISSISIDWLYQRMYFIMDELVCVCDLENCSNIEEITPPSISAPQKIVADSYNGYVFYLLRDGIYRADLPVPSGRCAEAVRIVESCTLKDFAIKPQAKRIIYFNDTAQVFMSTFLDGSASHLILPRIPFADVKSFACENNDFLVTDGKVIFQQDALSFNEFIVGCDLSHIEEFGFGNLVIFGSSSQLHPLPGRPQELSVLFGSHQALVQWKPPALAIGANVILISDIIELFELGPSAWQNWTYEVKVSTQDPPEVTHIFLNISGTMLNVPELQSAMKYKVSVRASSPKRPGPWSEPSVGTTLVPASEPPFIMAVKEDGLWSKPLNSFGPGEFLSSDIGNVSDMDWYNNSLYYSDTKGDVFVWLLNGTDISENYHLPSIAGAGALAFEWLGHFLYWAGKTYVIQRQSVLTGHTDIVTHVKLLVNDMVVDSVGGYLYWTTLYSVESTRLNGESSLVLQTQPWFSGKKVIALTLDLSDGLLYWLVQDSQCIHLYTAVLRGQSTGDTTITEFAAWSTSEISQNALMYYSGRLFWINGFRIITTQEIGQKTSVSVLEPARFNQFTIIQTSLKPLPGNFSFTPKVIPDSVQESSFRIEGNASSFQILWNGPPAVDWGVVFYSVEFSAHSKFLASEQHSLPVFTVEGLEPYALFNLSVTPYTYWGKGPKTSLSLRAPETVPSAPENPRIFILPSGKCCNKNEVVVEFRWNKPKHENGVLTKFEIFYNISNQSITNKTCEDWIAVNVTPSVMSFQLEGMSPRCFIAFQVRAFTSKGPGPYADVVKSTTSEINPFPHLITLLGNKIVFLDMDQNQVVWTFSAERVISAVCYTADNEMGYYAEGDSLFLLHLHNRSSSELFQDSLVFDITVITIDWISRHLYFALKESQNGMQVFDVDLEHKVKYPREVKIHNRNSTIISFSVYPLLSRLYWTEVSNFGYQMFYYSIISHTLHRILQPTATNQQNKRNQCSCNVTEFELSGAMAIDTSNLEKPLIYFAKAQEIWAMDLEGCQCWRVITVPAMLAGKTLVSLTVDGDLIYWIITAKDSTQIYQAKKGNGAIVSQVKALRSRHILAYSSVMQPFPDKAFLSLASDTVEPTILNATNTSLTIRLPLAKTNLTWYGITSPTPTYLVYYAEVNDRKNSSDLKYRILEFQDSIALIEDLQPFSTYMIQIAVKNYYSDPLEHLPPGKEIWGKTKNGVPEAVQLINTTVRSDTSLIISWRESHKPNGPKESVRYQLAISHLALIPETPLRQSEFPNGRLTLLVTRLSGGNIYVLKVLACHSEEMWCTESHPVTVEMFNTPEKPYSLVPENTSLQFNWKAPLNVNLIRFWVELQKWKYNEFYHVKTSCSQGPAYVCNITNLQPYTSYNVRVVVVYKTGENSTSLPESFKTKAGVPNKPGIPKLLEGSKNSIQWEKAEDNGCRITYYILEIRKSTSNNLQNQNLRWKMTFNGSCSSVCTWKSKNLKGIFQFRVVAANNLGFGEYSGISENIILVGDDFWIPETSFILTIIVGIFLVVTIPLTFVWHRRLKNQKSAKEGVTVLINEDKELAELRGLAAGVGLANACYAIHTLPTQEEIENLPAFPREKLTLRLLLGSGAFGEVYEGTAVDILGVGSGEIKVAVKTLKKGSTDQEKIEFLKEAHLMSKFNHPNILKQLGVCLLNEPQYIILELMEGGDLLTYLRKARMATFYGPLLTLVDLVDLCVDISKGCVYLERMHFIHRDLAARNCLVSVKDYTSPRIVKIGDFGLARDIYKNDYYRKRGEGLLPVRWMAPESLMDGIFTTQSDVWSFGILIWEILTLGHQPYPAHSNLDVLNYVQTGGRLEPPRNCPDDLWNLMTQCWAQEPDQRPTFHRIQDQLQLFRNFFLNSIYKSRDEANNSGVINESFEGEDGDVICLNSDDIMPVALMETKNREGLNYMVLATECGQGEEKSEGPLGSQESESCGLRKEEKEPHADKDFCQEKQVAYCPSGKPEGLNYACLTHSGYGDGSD

[15] = target: Proto-oncogene tyrosine-protein kinase ROS (Homo sapiens) (UniProt P08922); settings: at 1 µM
[16] = target: Proto-oncogene tyrosine-protein kinase Src (Homo sapiens) (UniProt P12931); settings: at 0.1 µM
Sequence of Proto-oncogene tyrosine-protein kinase Src (Homo sapiens) (P12931 2-536 limits assumed): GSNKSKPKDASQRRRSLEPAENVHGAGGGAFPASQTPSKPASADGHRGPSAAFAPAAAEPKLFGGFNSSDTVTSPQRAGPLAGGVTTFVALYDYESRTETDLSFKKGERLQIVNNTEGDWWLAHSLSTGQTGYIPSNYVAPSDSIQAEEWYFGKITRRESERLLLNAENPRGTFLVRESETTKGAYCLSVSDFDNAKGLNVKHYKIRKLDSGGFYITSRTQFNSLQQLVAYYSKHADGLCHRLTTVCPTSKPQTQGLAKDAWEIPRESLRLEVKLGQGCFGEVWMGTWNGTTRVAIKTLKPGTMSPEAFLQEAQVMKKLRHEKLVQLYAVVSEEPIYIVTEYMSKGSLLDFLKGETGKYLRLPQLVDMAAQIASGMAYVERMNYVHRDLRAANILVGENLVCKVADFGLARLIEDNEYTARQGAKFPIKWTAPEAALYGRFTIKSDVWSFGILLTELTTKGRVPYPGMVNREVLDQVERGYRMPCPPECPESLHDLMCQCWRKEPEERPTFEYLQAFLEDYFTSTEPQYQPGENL

[17] = target: Proto-oncogene tyrosine-protein kinase Src (Homo sapiens) (UniProt P12931); settings: at 1 µM
[18] = target: Tyrosine-protein kinase Srms (Homo sapiens) (UniProt Q9H3Y6); settings: at 0.1 µM
[19] = target: Tyrosine-protein kinase Srms (Homo sapiens) (UniProt Q9H3Y6); settings: at 1 µM
[20] = target: Tyrosine-protein kinase SYK (Homo sapiens) (UniProt P43405); settings: at 0.1 µM;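 also: reported percentages are mean inhibition values for SYK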

| Compound | inhibition [1] | inhibition [2] | inhibition [3] | inhibition [4] | inhibition [5] | inhibition [6] | inhibition [7] | inhibition [8] | inhibition [9] | inhibition [10] | inhibition [11] | inhibition [12] | inhibition [13] | inhibition [14] | inhibition [15] | inhibition [16] | inhibition [17] | inhibition [18] | inhibition [19] | inhibition [20] |
| --- | --- | --- | --- | --- | --- | --- | --- | --- | --- | --- | --- | --- | --- | --- | --- | --- | --- | --- | --- | --- |
| CN(C)c1ccc2c(c1)/C(=C/Nc1ccc(S(N)(=O)=O)cc1)C(=O)N2 | 71.3% | 1.57% | 2.09% | 8.05% | 31.7% | 20.2% | 51.5% | 12.5% | 51.1% | 11.2% | 47% | -0.09% | 7.23% | 4.66% | 8.86% | -4.52% | 27.4% | 1.2% | 3.48% |  |
| CCc1nccc2c1nc(-c1nonc1N)n2CC | 14% | 0.24% | -0.39% | 3.87% | 0.03% | 0.76% | 9.96% | 4.16% | 1.71% | 3.64% | 13.1% | -3.47% | 4.96% | 3.74% | 5.33% | -0.62% | 10.1% | -1.58% | -3.49% | -1.01% |
| CNC(=O)c1cncc(/C=C/c2c(C)cccc2C)c1 | 26.2% | 1.71% | 17.3% | -2.5% | -2.35% | 4.57% | 7.32% | -0.1% | 6.46% | 1.16% | 17.6% | 1.75% | 0.77% | -2.1% | 1.85% | 17.5% | 59% | 2.41% | 9.33% | 0.05% |
| C/C(Nc1ccc(S(N)(=O)=O)cc1)=C1/C(=O)Nc2ccccc21 | 43.1% | 1.09% | 0.76% | -1.67% | 17.8% | 6.38% | 35.9% | 13% | 53.9% | 5.97% | 40.3% | 5.82% | 4% | 3.08% | 8.7% | -2.31% | 0.81% | 1.16% | 4.16% | -1.12% |
| Fc1ccc(-c2ncn(C3CCNCC3)c2-c2ccnc(Oc3ccc(Oc4ccccc4)cc3)n2)cc1 | 3.75% | 2.37% | 2.86% | 3.19% | 6.71% | 2.36% | 5.4% | 3.16% | 7.16% | 15.6% | 4.3% | 0.16% | 0.94% | 12.1% | 11% | 10.9% | 15.3% | -1.67% | -1.36% | 0.87% |
| COc1cc2ncn(-c3cc(OCCc4ccccc4)c(C(N)=O)s3)c2cc1OC | 49.9% | 0.72% | 1.86% | 3.82% | 4.2% | 3.22% | 23.2% | 0.58% | 9.89% | 6.66% | 21.3% | -1.46% | 6.81% | 3.89% | 6.98% | 1.6% | 12.9% | -2.94% | -2.68% | -2.02% |
| NS(=O)(=O)c1ccc(N/N=C2\C(=O)Nc3ccc(C(=O)NCCCn4ccnc4)cc32)cc1 | 68.9% | 2.01% | 2.76% | 14.3% | 20.9% | 12.5% | 51.9% | 38.7% | 76.2% | 14.2% | 59.8% | -0.93% | 7.24% | 9.73% | 13.2% | 9.31% | 27.1% | -1.71% | 1.02% | -1.95% |
| C#Cc1cccc(Nc2ncnc3ccc(OCCCCNCCS(C)(=O)=O)cc23)c1 | 20.5% | 5.22% | 4.16% | 12.1% | 10.3% | 14.3% | 18.9% | 4.06% | 11.9% | 17.9% | 31.3% | 1.53% | 7.33% | 3.71% | 8.09% | 1.2% | 17.9% | 0.83% | 5.07% | -6.78% |
| NS(=O)(=O)c1ccc(Nc2cc(-c3ccc(O)c(F)c3)n[nH]2)cc1 | 53.4% | -1.68% | 0.93% | -2.28% | -1.9% | 11.3% | 55% | 10.6% | 47.6% | 14.1% | 55.5% | -1.82% | 10.5% | 0.96% | 3.04% | -0.44% | 8.59% | -1.1% | 1.72% | 3.87% |
| c1ccc(Oc2ccc(Nc3ncc(-c4ccccc4)o3)cc2)cc1 | 10.3% | -0.25% | 1.21% | 6.6% | 8.05% | 5.96% | 3.49% | 4.18% | 6.54% | 5.06% | 6.74% | 4.82% | 2.2% | 4.48% | 5.71% | -4.51% | 3.93% | 0.57% | 1.29% | -7.24% |
| NC(=O)c1cc(-c2ccncc2)cc(-c2ccccc2)c1N | 26% | 3.05% | 7.89% | 10.8% | 13.4% | 6.99% | 27% | 2.8% | 6.36% | 6.34% | 42.3% | 4.63% | 2.14% | 5.79% | 14.7% | 10.4% | 59.8% | 0.18% | 5.81% | -0.73% |
| CS(=O)(=O)CCNCc1cc(-c2cc3c(Nc4ccc(OCc5cccc(F)c5)c(Cl)c4)ncnc3s2)cs1 | 11.2% | 4.58% | 3.68% | 4.47% | 4.63% | 7.3% | 7.36% | 4.33% | 7.85% | 8.47% | 9.4% | 2.33% | 4% | 6.34% | 10% | 10.7% | 14.7% | -2.71% | -1.03% | -1.05% |
